According to publication PMC7862700, “An all-to-all approach to the identification of sequence-specific readers for epigenetic DNA modifications on cytosine”:

What was measured:
Test in all cases: DAPPL (digital affinity profiling via proximity ligation, sequencing); 10 mM Tris-HCl pH 7.5, 50 mM NaCl, 1 mM DTT, 4% glycerol, room temperature, 30 min; GST-TFs on glutathione beads, 16-mer random dsDNA library, 0.1% formaldehyde crosslink after washing; high values mean tight binding
FEV = biological target: T1, FEV (Homo sapiens, UniProt Q99581 1-238); details: protein: recombinant; tags: N-terminal GST; dsDNA, one strand shown
T1 sequence: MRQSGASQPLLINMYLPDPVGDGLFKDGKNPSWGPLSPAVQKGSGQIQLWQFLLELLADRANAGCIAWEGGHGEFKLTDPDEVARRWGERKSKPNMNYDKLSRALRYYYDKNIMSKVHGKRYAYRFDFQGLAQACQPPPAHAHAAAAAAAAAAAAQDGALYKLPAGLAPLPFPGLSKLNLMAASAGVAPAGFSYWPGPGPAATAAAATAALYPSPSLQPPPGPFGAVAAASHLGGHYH
How it was run: (§1)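 Each value of binding signal is a hexamer's read frequency for a factor divided by the same hexamer's frequency in the tag-only sample. Barcoded, bead-captured GST fusions of human transcription factors made in yeast were pooled with that sample and incubated with 200 nmole of a random double-stranded 16-mer DNA library in Tris/NaCl/DTT/glycerol buffer at room temperature for 30 min. Washing, 0.1% formaldehyde crosslinking, proximity ligation, PCR and Illumina NextSeq500 sequencing followed.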

ETV5 = ETV5 (Homo sapiens, UniProt P41161 1-510); details: protein: recombinant; tags: N-terminal GST; dsDNA, one strand shown
ETV5, sequence (P41161 whole entry): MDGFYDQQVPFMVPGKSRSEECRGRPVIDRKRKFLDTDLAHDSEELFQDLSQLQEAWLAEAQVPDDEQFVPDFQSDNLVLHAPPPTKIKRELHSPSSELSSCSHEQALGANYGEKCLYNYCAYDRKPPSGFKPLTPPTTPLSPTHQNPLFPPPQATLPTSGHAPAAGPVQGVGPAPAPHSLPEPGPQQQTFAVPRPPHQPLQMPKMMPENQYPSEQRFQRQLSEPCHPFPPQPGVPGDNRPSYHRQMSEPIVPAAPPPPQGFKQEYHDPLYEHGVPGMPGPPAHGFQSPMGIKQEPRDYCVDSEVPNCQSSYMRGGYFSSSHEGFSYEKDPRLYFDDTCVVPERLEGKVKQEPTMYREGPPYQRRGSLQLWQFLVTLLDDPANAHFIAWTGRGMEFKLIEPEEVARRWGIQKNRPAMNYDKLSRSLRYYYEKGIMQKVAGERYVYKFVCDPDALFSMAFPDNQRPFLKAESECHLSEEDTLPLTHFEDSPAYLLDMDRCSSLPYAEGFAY
How it was run: as §1

HSF1 = HSF1 (Homo sapiens, UniProt Q00613 1-529); details: protein: recombinant; tags: N-terminal GST; chain copies: 3; dsDNA, one strand shown
HSF1, sequence (Q00613 whole entry): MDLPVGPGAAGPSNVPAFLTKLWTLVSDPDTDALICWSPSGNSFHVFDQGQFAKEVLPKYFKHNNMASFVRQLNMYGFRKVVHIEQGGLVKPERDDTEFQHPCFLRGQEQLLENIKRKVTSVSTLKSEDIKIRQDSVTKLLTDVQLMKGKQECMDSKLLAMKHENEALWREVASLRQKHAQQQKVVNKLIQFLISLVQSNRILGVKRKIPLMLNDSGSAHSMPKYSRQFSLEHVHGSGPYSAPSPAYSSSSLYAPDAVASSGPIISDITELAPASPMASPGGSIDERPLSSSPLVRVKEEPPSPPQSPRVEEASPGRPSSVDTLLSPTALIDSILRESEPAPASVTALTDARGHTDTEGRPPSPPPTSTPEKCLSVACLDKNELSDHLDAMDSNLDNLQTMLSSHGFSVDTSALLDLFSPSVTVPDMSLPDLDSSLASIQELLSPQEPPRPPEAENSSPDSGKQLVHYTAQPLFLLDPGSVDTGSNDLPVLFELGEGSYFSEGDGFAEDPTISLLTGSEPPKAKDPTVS
How it was run: as §1

SPIC = biological target: T2, SPIC (Homo sapiens, UniProt Q8N5J4 1-248); details: protein: recombinant; tags: N-terminal GST; dsDNA, one strand shown
T2 sequence: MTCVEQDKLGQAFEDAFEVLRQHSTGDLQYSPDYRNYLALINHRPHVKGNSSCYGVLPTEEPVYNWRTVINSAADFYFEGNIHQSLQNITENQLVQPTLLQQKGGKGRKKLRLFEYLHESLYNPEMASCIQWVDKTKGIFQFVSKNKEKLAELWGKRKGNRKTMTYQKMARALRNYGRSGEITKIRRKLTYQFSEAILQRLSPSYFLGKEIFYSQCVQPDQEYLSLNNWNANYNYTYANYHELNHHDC
How it was run: as §1

ELF4 = ELF4 (Homo sapiens, UniProt Q99607 1-663); details: protein: recombinant; tags: N-terminal GST; dsDNA, one strand shown
ELF4, sequence (Q99607 whole entry): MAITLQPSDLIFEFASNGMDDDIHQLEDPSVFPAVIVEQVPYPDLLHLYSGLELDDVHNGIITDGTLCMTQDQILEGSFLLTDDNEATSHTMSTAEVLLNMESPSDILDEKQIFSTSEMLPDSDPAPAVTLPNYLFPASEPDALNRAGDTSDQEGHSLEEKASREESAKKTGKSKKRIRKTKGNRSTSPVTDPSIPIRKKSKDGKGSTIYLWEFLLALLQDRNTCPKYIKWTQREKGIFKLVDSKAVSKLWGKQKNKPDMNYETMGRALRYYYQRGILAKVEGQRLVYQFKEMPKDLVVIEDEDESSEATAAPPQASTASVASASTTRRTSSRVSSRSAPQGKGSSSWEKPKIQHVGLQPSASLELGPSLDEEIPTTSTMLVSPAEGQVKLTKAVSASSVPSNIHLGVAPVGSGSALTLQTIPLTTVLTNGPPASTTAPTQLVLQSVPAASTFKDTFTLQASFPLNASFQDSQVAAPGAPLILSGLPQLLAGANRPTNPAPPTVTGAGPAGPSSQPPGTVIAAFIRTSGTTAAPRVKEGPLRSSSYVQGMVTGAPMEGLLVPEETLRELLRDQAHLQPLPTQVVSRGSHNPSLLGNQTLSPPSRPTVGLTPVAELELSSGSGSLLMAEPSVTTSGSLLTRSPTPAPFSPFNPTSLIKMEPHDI
How it was run: as §1

ELK4 = biological target: T3, ELK4 (Homo sapiens, UniProt P28324-2 1-405); details: protein: recombinant; tags: N-terminal GST; dsDNA, one strand shown
T3 sequence: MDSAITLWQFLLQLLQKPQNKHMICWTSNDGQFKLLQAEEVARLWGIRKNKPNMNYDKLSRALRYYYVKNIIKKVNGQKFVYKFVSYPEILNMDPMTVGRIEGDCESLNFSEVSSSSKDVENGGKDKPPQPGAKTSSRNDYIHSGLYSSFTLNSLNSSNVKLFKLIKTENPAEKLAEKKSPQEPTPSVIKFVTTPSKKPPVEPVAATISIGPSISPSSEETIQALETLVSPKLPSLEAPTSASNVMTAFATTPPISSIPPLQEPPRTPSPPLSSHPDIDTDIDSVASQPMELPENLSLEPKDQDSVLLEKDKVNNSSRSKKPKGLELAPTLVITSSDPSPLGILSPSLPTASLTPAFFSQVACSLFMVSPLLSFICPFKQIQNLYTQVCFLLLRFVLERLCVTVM
How it was run: as §1

ETV2 = biological target: T4, ETV2 (Homo sapiens, UniProt O00321 1-342); details: protein: recombinant; tags: N-terminal GST; dsDNA, one strand shown
T4 sequence: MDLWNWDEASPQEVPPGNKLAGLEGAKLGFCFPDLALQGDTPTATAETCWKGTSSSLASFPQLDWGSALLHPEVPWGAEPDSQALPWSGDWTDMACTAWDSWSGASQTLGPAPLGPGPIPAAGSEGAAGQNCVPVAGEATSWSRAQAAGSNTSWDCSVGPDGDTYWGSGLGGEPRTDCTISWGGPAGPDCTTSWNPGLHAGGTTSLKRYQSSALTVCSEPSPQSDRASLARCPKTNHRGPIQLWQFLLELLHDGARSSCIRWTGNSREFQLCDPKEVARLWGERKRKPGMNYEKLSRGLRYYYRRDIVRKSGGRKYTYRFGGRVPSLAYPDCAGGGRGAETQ
How it was run: as §1

ELF3 = biological target: T5, ELF3 (Homo sapiens, UniProt P78545 1-371); details: protein: recombinant; tags: N-terminal GST; dsDNA, one strand shown
T5 sequence: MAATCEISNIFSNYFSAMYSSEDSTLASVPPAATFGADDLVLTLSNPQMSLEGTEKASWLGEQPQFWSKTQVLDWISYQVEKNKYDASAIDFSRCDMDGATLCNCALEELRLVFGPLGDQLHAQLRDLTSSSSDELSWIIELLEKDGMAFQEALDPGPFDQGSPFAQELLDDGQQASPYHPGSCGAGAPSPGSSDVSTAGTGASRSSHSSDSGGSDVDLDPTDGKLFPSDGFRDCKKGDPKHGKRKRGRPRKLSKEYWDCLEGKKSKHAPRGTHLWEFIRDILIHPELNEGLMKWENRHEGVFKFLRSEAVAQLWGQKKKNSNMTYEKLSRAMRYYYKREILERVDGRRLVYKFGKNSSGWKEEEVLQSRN
How it was run: as §1

CRX = CRX (Homo sapiens, UniProt O43186 1-299); details: protein: recombinant; tags: N-terminal GST; dsDNA, one strand shown
CRX, sequence (O43186 whole entry): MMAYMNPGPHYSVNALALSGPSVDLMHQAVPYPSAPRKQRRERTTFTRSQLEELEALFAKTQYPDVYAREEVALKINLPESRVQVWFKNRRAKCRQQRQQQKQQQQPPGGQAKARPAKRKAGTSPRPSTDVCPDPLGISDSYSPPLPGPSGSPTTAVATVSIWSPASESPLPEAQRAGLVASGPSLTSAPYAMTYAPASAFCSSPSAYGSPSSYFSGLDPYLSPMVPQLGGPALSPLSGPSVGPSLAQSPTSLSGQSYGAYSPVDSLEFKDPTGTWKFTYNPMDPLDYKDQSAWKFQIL
How it was run: as §1

ETV1 = ETV1 (Homo sapiens, UniProt P50549 1-477); details: protein: recombinant; tags: N-terminal GST; dsDNA, one strand shown
ETV1, sequence (P50549 whole entry): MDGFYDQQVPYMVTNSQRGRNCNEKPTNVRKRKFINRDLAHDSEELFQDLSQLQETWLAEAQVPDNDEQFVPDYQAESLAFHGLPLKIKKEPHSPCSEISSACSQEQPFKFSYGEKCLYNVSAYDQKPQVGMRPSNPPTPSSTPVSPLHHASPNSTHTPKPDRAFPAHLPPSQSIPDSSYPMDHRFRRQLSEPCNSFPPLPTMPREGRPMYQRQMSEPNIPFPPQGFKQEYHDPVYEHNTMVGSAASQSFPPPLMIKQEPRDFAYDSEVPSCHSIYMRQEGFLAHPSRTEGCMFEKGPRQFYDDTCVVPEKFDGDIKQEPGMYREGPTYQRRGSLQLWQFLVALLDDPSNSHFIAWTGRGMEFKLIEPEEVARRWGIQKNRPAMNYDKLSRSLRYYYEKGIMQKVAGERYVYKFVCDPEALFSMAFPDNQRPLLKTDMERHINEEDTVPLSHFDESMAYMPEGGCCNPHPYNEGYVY
How it was run: as §1

ERF = biological target: T6, ERF (Homo sapiens, UniProt P50548 1-548); details: protein: recombinant; tags: N-terminal GST; dsDNA, one strand shown
T6 sequence: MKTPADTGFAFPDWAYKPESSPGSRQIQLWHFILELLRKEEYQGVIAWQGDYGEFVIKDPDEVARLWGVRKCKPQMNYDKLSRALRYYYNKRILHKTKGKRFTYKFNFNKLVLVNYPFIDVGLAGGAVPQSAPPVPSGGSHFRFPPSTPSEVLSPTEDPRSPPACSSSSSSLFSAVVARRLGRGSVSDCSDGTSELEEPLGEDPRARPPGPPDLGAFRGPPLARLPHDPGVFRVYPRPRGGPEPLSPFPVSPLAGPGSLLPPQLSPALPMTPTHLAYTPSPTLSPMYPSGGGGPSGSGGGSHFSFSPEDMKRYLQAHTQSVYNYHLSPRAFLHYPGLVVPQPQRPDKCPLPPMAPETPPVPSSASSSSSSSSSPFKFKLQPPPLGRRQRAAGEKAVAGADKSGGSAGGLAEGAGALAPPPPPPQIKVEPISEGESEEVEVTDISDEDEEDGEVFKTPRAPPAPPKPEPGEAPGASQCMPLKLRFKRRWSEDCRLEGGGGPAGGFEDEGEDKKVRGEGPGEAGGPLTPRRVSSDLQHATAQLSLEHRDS
How it was run: as §1

ETV3L = biological target: T7, ETV3L (Homo sapiens, UniProt Q6ZN32 1-361); details: protein: recombinant; tags: N-terminal GST; dsDNA, one strand shown
T7 sequence: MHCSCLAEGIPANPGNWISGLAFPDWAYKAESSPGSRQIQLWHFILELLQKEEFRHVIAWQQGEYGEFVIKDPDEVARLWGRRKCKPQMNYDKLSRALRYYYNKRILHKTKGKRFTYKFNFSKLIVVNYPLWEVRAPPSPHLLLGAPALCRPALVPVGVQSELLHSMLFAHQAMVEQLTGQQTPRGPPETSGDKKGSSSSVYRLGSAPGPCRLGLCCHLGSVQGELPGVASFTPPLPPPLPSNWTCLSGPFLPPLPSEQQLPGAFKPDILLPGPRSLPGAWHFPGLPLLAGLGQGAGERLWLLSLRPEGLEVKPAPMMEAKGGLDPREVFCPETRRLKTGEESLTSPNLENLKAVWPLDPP
How it was run: as §1

ETS2 = biological target: T8, ETS2 (Homo sapiens, UniProt P15036 1-469); details: protein: recombinant; tags: N-terminal GST; dsDNA, one strand shown
T8 sequence: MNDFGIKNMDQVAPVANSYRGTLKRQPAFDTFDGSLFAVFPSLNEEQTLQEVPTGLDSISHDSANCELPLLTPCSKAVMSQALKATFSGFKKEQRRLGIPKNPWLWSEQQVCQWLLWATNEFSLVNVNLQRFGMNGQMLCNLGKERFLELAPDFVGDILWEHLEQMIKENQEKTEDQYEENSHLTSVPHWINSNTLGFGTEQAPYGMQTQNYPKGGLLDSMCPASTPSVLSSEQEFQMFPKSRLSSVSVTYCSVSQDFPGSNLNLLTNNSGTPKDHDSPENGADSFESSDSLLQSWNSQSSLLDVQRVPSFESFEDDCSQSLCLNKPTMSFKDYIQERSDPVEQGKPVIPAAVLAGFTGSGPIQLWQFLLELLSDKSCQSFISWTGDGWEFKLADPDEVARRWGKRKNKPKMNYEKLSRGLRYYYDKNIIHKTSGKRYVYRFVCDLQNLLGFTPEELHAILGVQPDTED
How it was run: as §1

SPDEF = biological target: T9, SPDEF (Homo sapiens, UniProt O95238 1-335); details: protein: recombinant; tags: N-terminal GST; dsDNA, one strand shown
T9 sequence: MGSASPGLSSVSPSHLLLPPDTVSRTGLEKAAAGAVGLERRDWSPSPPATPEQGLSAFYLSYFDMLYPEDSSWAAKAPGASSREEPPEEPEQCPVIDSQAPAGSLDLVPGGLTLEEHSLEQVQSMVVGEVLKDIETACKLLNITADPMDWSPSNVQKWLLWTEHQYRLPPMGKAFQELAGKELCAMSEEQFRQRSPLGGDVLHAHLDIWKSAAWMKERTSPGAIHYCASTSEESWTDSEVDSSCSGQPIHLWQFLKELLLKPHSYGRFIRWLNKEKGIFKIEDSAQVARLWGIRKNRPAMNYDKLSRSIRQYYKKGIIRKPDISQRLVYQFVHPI
How it was run: as §1

ETV7 = biological target: T10, ETV7 (Homo sapiens, UniProt Q9Y603 1-341); details: protein: recombinant; tags: N-terminal GST; dsDNA, one strand shown
T10 sequence: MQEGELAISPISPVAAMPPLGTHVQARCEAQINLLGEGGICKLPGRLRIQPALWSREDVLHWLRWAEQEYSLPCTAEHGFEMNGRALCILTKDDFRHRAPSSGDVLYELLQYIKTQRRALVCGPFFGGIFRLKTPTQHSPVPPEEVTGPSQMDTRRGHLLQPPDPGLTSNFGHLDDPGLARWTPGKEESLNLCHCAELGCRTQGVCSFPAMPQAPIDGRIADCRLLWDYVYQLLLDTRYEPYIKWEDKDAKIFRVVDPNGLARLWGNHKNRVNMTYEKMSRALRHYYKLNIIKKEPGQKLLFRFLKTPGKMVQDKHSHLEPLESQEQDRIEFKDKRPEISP
How it was run: as §1

ELF5 = biological target: T11, ELF5 (Homo sapiens, UniProt Q9UKW6-2 1-255); details: protein: recombinant; tags: N-terminal GST; dsDNA, one strand shown
T11 sequence: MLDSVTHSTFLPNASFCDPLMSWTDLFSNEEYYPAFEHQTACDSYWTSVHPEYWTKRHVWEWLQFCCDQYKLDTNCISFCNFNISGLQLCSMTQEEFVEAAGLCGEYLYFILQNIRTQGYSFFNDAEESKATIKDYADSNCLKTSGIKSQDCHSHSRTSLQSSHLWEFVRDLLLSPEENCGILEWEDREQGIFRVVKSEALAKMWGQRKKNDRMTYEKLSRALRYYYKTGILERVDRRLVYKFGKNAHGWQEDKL
How it was run: as §1

ETV3 = biological target: T12, ETV3 (Homo sapiens, UniProt P41162-2 1-143); details: protein: recombinant; tags: N-terminal GST; dsDNA, one strand shown
T12 sequence: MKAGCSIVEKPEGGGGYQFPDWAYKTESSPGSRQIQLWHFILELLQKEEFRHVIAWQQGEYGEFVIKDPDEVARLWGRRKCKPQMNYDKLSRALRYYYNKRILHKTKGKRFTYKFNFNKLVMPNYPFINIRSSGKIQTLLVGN
How it was run: as §1

ETV6 = ETV6 (Homo sapiens, UniProt P41212 1-452); details: protein: recombinant; tags: N-terminal GST; dsDNA, one strand shown
ETV6, sequence (P41212 whole entry): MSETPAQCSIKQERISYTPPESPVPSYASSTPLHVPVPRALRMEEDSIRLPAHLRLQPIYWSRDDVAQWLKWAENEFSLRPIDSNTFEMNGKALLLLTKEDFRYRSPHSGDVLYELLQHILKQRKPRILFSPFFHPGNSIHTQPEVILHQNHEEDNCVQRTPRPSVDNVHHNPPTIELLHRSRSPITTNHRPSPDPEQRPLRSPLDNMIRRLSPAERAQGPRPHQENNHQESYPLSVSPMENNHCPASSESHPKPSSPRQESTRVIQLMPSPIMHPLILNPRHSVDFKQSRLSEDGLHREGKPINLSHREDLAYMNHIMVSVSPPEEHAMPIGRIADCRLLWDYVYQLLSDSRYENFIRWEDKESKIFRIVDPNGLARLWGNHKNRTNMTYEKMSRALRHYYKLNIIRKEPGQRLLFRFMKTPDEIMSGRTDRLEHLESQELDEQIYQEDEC
How it was run: as §1

Which binding signal (FEV) does the source give for AGATTT here?
Its binding signal is 1.16 fold enrichment (6-mer frequency, TF over GST control).

What about the binding signal (ETV5) of the same sequence?
Its binding signal is 1.2 fold enrichment (6-mer frequency, TF over GST control).

And the binding signal (HSF1)?
Its binding signal is 1.75 fold enrichment (6-mer frequency, TF over GST control).

What about the binding signal (SPIC) of the same sequence?
Its binding signal is 1.06 fold enrichment (6-mer frequency, TF over GST control).

And the binding signal (ELF4)?
Its binding signal is 1.16 fold enrichment (6-mer frequency, TF over GST control).

And the binding signal (ELK4)?
The binding signal was 1.25 fold enrichment (6-mer frequency, TF over GST control).

What about the binding signal (ETV2) of the same sequence?
Its binding signal is 1.05 fold enrichment (6-mer frequency, TF over GST control).

What about the binding signal (ELF3) of the same sequence?
The binding signal was 1.21 fold enrichment (6-mer frequency, TF over GST control).

And the binding signal (CRX)?
Its binding signal is 1.84 fold enrichment (6-mer frequency, TF over GST control).

And the binding signal (ETV1)?
Its binding signal is 1.15 fold enrichment (6-mer frequency, TF over GST control).

What about the binding signal (ERF) of the same sequence?
The binding signal was 1.2 fold enrichment (6-mer frequency, TF over GST control).

What about the binding signal (ETV3L) of the same sequence?
Its binding signal is 1.17 fold enrichment (6-mer frequency, TF over GST control).

And the binding signal (ETS2)?
Its binding signal is 1.17 fold enrichment (6-mer frequency, TF over GST control).

What about the binding signal (SPDEF) of the same sequence?
The binding signal was 1.05 fold enrichment (6-mer frequency, TF over GST control).

And the binding signal (ETV7)?
The binding signal was 1.16 fold enrichment (6-mer frequency, TF over GST control).

And the binding signal (ELF5)?
Its binding signal is 1.22 fold enrichment (6-mer frequency, TF over GST control).

What about the binding signal (ETV3) of the same sequence?
Its binding signal is 1.05 fold enrichment (6-mer frequency, TF over GST control).

What about the binding signal (ETV6) of the same sequence?
The binding signal was 1.11 fold enrichment (6-mer frequency, TF over GST control).
